PubChem BioAssay (NCATS)
Unmarked numbers belong to inactive results. Results filed as inconclusive are left out. Calls of active or inactive are those of the source. Unless noted, calls follow the shape of the dose curve; as a rule, active = well fitted curve in either direction with a large enough effect (not every such curve was filed as active); inconclusive = small, poorly fitted or top-dose-only effect, or another doubt; inactive = flat fitted curve, though single readings scatter.

Key:
[1] = molecular target: Lysosomal acid glucosylceramidase (Homo sapiens) (UniProt P04062); assay: Glucocerebrosidase-p2 (AID 348; in the data active = potency below about 10 µM; also: potency is read from the fitted curve at half-maximal effect); conditions: purified GBA, blue fluorogenic substrate, 40 min
Outline: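 Compounds titrated from 0.6 nM upwards against 0.2 nM enzyme in pH 5.9 citric acid/KH2PO4, taurocholate, tween-20; blue fluorogenic substrate 80 uM, 40 min room temperature, stopped and read Ex 365/Em 440 for AC50.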

[2] = AP1 Signaling Pathway (AID 357); conditions: ME-180 AP-1-bla reporter, EGF-induced, beta-lactamase ratio, 5 h; at 7.69 µM (top of the series) unless noted;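 also: ME-180 reporter cells stimulated with EGF at its EC50 level; % is scaled to controls: 0 for no effect and ±100 for the full control effect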
Outline: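 In this screen, ME-180 cells in Opti-MEM with 0.5% dialyzed FBS received EC50 EGF and compound titrations for 5 h. AP-1 reporter beta-lactamase was detected via CCF4 ratio, giving AC50 for positive and negative modulators.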

[3] = Stat Signaling Pathway (AID 446); conditions: ME-180 SIE beta-lactamase reporter, IL-6 stimulated, 5 h; at 7.69 µM (top of the series) unless noted;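 also: ME-180 cervical cancer cells given 40 pM IL-6 alongside compound; SIE-controlled beta-lactamase reporter measured as 460/530 nm FRET emission ratio; % is scaled to controls: 0 for no effect and ±100 for the full control effect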
Outline: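 Screening format detects activators and inhibitors alike: ME-180 SIE-bla cells stimulated at 40 pM IL-6 for 5 hrs with compound, then dual-emission beta-lactamase read at 405 nm excitation.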

[4] = molecular target: Glucocorticoid receptor (Homo sapiens) (UniProt P04150); assay: GR-GFP Redistribution (AID 450;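 active = compounds whose dose series gives a full or clear partial fitted curve of increased nuclear translocation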; also: potency is read from the fitted curve at half-maximal effect); conditions: U2OS GR-GFP nuclear translocation, laser cytometry, 2 h
[5] = molecular target: Glucocorticoid receptor (Homo sapiens) (UniProt P04150); assay: GR-EFC Redistribution (AID 451; calls by dose curve; also: potency is read from the fitted curve at half-maximal effect); conditions: CHO-K1 GR-EFC translocation, beta-gal luminescence, 2 h
Outline: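 CHO-K1 cells expressing nuclear EA and GR-ED fragments of b-gal; compounds titrated up to 46 uM final, 2 h at 37 C. GR nuclear translocation read as complemented b-gal luminescence after 1 h RT detection.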

[6] = molecular target: Mitogen-activated protein kinase 10 (Mus musculus) (UniProt Q61831); assay: JNK3 AlphaScreen Assay (AID 530); conditions: JNK3 lysate, c-Jun phosphorylation; series mostly up to 11.4 µM;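 also: kinase came from lysate of stimulated human HepG2 cells; signal reports phosphorylation of biotinylated GST-cJun 1-79 at Ser73 with 10 µM ATP; % is scaled to controls: 0 for no effect and ±100 for the full control effect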
Outline: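 qHTS format: compounds tested as titrations against IL-1beta/TNF-alpha-activated HepG2 lysate JNK3 with biotin-GST-cJun substrate and 10 uM ATP at room temperature. Loss of anti-phospho-cJun AlphaScreen signal indicates inhibition.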

[7] = molecular target: 3',5'-cyclic-AMP phosphodiesterase 4B (Homo sapiens) (UniProt Q07343); assay: qHTS Assay for Inhibitors of PDE-IV (AID 607; active = well fitted activation curve with a large enough effect in the main read-out, with a control signal flat, not every such curve was filed as active; also: % of control where 0% means no effect); conditions: HEK293 ACTOne CNG channel cells, membrane potential fluorescence; series mostly up to 22.9 µM
Outline: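 The readout is membrane depolarisation from a cAMP-sensing CNG channel, detected with a potential dye at ex 535/em 590. Cells were HEK293-derived (endogenous PDE-IV) at 1000 cells/well, titrated up to 22.9 uM final.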

[8] = molecular target: Cytochrome P450 2C19 (Homo sapiens) (UniProt P33261); assay: qHTS Assay for Inhibitors and Substrates of Cytochrome P450 2C19 (AID 899; active = well fitted curve in the direction sought with a large enough effect; an effect the other way counts as inactive or inconclusive; also: % is scaled to controls: 0 for no effect and ±100 for the full control effect; nearly all actives have a fitted effect of over 60% in size); conditions: recombinant CYP2C19, luciferin-H EGE luminescence; series mostly up to 11.4 µM
Outline: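 Luminescent read-out of luciferin formed from Luciferin-H EGE (10uM, equal to KM). Enzyme 5nM in 50mM KPO4; compound added, 10 min at 37C, then NADPH regenerating system for 60 min at 37C. Full inhibition defined by 57uM ketoconazole.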

[9] = qHTS Assay for Identification of Small Molecule Agonists for Hypoxia Response Element Signaling Pathway (AID 914; active = well fitted activation curve with a large enough effect in the signal ratio, with a control signal flat, not every such curve was filed as active; the % refers to the signal ratio; also: % of control where 0% means no effect); conditions: ME-180 (cervical carcinoma) HRE-bla reporter, beta-lactamase ratio, CoCl2, 17 h; activation: stronger effect = higher value
Outline: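 Positive modulation of EC50 CoCl2-induced hypoxia response element signaling is measured in ME-180 cells with a beta-lactamase reporter. Compounds are titrated, incubation runs 17 hours, and %Activity derives from the blue/green ratio.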

[10] = molecular target: Cytochrome P450 2C9 (Homo sapiens) (UniProt P11712); assay: qHTS Assay for Inhibitors and Substrates of Cytochrome P450 2C9 (AID 883; active = well fitted curve in the direction sought with a large enough effect; an effect the other way counts as inactive or inconclusive; also: potency is read from the fitted curve at half-maximal effect; nearly all actives have a fitted effect of over 60% in size); conditions: recombinant CYP2C9, luciferin-H luminescence, 60 min; series mostly up to 11.4 µM
Outline: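 10nM CYP2C9 + 100uM Luciferin-H (=KM), 25mM KPO4; cpd 10 min 37C; NADPH regen, 60 min 37C; stop/detect with P450 Glo-Buffer 20 min; luminescence. Norm. to 57uM sulphaphenazole as full inhibition.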

[11] = molecular target: Cytochrome P450 3A4 (Homo sapiens) (UniProt P08684); assay: qHTS Assay for Activators of Cytochrome P450 3A4 (AID 885; active = well fitted curve in the direction sought with a large enough effect; an effect the other way counts as inactive or inconclusive; also: nearly all actives have a fitted effect of over 65% in size); conditions: recombinant CYP3A4, Luciferin-PPXE luminescence, 60 min; series mostly up to 11.4 µM
Outline: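 Steps: enzyme/substrate mix dispensed; compound added, 10 min RT; NADPH regeneration solution added, 60 min RT; luciferin detection buffer stops reaction; 20 min later luminescence measured.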

[12] = molecular target: Cytochrome P450 1A2 (Homo sapiens) (UniProt P05177); assay: p450-cyp1a2 (AID 410; calls by dose curve; also: potency is read from the fitted curve at half-maximal effect;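 as to activity change, negative = inhibition: -100% = full effect of reference inhibitor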); conditions: recombinant CYP1A2, luciferin-ME demethylation, luminescence; series mostly up to 11.4 µM
Outline: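 Inhibition was calculated relative to 57 uM furafylline (full inhibition). The reaction used human CYP1A2 at 20nM with Luciferin-ME at its Km, 100uM, driven by an NADPH-regenerating system for 60 min at room temperature.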

[13] = NFAT Signaling Pathway (AID 444); conditions: Jurkat NFAT-bla M1, carbachol, beta-lactamase ratio, 5 h; at 7.69 µM (top of the series) unless noted;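 also: carbachol stimulus at about its EC50 of 1 µM final; % is scaled to controls: 0 for no effect and ±100 for the full control effect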
Outline: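 Jurkat cells with NFAT-driven β-lactamase reporter and co-expressed M1 receptor, stimulated with carbachol (final 1 uM, ~EC50), compound titration, 5 h at 37 °C. CCF4 loaded 1 h at RT; 460/530 nm ratio gave %activity and AC50.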

Chain of Lysosomal acid glucosylceramidase (Homo sapiens) (P04062 whole entry, looked up): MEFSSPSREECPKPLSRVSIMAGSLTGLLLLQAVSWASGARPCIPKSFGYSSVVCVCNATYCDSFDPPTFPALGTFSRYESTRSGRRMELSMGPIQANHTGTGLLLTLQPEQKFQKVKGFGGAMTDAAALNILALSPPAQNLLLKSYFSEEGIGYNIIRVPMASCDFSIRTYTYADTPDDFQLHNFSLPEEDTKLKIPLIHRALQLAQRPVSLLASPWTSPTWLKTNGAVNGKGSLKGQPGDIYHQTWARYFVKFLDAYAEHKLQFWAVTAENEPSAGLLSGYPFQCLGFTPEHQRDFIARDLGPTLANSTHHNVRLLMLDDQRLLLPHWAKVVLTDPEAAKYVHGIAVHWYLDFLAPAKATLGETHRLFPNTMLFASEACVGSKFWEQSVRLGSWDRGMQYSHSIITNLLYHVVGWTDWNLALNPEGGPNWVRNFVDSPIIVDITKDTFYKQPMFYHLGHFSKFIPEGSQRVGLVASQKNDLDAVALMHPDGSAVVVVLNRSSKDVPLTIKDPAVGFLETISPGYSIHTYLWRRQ
Chain of 3',5'-cyclic-AMP phosphodiesterase 4B (Homo sapiens) (Q07343 whole entry, looked up): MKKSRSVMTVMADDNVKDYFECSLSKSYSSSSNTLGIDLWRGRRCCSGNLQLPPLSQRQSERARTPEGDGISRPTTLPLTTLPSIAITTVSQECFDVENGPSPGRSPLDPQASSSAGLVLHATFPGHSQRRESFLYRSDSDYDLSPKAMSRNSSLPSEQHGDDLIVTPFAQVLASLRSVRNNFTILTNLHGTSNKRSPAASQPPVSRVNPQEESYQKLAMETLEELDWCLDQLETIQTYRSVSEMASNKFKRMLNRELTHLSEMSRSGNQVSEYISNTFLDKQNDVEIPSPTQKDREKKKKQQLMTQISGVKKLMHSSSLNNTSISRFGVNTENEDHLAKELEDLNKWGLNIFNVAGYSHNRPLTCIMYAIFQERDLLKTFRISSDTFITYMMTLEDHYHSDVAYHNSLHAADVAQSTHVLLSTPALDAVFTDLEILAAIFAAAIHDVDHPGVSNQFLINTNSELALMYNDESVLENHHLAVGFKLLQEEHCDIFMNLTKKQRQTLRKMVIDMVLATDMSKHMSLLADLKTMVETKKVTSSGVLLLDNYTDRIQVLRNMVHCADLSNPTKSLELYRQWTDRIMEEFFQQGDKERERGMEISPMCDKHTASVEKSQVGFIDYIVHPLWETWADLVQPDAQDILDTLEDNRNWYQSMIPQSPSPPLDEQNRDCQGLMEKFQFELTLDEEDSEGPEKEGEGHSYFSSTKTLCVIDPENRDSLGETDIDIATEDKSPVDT
Chain of Glucocorticoid receptor (Homo sapiens) (P04150 whole entry, looked up, the tested form may be a part): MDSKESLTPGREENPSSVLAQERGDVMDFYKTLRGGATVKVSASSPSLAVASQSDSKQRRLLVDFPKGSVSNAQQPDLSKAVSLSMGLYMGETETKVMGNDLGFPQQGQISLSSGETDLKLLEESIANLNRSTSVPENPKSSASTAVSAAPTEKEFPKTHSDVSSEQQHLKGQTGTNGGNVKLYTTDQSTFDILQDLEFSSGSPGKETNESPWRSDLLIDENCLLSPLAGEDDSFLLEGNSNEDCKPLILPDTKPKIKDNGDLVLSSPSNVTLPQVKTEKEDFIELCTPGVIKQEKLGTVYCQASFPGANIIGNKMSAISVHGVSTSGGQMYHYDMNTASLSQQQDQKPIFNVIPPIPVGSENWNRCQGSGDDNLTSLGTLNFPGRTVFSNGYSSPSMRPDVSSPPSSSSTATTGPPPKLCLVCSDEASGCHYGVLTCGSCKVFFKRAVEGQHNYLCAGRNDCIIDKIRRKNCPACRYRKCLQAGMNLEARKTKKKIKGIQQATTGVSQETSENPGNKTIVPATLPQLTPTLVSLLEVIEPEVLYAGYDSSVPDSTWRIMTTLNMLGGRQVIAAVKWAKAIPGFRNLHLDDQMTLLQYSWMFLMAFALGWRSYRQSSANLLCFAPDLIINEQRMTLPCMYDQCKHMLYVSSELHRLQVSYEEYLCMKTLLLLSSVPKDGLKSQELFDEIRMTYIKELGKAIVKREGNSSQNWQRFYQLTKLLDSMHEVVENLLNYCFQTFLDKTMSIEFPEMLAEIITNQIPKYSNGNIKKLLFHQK
Chain of Cytochrome P450 1A2 (Homo sapiens) (P05177 whole entry, looked up): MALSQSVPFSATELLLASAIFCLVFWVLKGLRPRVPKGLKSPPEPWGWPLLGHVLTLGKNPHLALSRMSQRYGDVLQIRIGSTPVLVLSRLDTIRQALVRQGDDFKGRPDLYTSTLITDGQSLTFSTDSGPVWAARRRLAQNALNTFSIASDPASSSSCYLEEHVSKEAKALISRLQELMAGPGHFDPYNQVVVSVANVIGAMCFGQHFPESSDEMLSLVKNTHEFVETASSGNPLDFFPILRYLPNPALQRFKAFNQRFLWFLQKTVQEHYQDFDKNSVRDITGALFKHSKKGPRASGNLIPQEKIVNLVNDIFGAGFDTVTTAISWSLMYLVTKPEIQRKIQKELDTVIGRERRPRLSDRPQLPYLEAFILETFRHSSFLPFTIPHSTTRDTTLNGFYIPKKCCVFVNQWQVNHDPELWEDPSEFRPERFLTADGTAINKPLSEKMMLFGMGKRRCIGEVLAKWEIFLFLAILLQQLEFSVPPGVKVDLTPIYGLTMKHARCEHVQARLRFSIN
Chain of Cytochrome P450 3A4 (Homo sapiens) (P08684 whole entry, looked up): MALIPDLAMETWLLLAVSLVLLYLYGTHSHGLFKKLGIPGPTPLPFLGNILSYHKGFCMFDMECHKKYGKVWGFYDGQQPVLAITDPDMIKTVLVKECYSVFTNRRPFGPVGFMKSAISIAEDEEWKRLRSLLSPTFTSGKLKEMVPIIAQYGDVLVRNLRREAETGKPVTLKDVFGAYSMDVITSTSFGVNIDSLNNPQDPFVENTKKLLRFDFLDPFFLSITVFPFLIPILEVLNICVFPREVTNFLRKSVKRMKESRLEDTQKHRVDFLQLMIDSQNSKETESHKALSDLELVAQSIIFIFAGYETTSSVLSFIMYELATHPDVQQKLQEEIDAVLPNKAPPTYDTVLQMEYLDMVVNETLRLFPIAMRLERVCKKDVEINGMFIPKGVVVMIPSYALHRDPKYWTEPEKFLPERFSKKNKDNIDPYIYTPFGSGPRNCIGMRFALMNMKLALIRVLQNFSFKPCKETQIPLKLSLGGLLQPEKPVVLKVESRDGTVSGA
Chain of Cytochrome P450 2C19 (Homo sapiens) (P33261 whole entry, looked up): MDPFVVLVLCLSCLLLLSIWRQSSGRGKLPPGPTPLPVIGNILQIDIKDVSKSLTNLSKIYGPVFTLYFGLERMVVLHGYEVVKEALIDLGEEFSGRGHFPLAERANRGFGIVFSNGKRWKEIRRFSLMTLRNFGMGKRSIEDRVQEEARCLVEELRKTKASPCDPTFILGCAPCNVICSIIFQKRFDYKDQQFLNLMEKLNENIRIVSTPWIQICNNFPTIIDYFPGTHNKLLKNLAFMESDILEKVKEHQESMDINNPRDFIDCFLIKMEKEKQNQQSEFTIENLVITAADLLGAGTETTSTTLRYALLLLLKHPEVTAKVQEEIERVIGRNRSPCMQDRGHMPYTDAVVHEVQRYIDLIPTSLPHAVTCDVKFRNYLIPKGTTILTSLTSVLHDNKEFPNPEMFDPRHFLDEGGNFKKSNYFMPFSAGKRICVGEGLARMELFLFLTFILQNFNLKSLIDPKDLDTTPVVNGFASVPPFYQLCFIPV
Chain of Cytochrome P450 2C9 (Homo sapiens) (P11712 whole entry, looked up): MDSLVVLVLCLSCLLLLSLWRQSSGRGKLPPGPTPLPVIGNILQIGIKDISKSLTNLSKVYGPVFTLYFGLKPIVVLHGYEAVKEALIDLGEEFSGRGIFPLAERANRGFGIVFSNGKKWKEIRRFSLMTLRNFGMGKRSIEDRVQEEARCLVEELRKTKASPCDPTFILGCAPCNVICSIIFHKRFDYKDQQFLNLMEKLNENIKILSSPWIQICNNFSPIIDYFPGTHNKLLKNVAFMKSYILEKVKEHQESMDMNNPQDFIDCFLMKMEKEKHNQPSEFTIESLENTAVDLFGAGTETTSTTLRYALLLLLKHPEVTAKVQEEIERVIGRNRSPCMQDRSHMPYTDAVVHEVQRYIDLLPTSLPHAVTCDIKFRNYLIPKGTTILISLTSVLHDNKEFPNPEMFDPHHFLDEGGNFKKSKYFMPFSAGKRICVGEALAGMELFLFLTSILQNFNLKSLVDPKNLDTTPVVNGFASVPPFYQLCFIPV

N#Cc1c(NC(=O)CCC(=O)O)ccc2ccccc12
Potency [1]: > 11.4 µM
activity change, negative = inhibition [2]: -3.75%
activity, negative = inhibition [3]: 4.61%
Potency [4]: > 46 µM
Potency [5]: > 9.22 µM
Potency [6]: inactive
Potency [7]: inactive
Potency [8]: inactive
activation [9]: 3.84%

O=C(c1[nH]o[n+](=O)c1C(=O)c1csc2ccccc12)c1csc2ccccc12
Potency [1]: > 11.4 µM
activity change, negative = inhibition [2]: 3.39%
activity, negative = inhibition [3]: -7.78%
Potency [4]: > 46 µM
Potency [5]: > 9.22 µM
Potency [6]: inactive
Potency [7]: inactive
Potency [10]: 1.58 µM (active)
Potency [11]: inactive

CC(=O)O[C@H]1CC[C@@]2(C)C(=CC[C@@H]3[C@@H]4CC[C@H](c5cc(C(F)(F)F)n(C(C)=O)n5)[C@]4(C)CC[C@@H]32)C1
Potency [1]: > 11.4 µM
Potency [12]: inactive
activity change, negative = inhibition [13]: 12.1%
activity, negative = inhibition [3]: 16.4%
Potency [4]: > 46 µM
Potency [5]: > 9.22 µM
Potency [6]: inactive
Potency [7]: inactive

CSc1nc(C)cc(Nc2ccc(O)c(CN3CCCCC3)c2)n1
Potency [1]: > 11.4 µM
activity change, negative = inhibition [2]: -6.95%
activity, negative = inhibition [3]: 2.99%
Potency [4]: > 46 µM
Potency [5]: > 9.22 µM
Potency [6]: inactive
Potency [7]: inactive
activation [9]: 4.77%

O[C@@H](c1cc(-c2ccccc2)nc2c1ccc1ccccc12)[C@@H]1CCCCN1
Potency [1]: > 11.4 µM
activity change, negative = inhibition [2]: -3.12%
Potency [4]: > 46 µM
Potency [5]: > 9.22 µM
Potency [6]: inactive

FC(F)(F)c1cc(NC(=S)N2c3ccccc3-n3cccc3[C@H]2c2cccnc2)cc(C(F)(F)F)c1
Potency [1]: > 11.4 µM
activity change, negative = inhibition [2]: -2.69%
activity, negative = inhibition [3]: -5.05%
Potency [4]: > 46 µM
Potency [5]: > 9.22 µM
Potency [6]: inactive
Potency [7]: inactive

NS(=O)(=O)c1ccc(N=Nc2ncccc2O)cc1
Potency [1]: > 11.4 µM
activity change, negative = inhibition [2]: 7.11%
activity, negative = inhibition [3]: 5.47%
Potency [4]: > 46 µM
Potency [5]: > 9.22 µM
Potency [6]: inactive
Potency [7]: inactive
Potency [11]: inactive

Cc1cc(Cl)nc(NC(=O)CSc2ccc(Cl)cc2)n1
Potency [1]: > 11.4 µM
Potency [12]: 5.01 µM (active)
activity change, negative = inhibition [13]: 16.8%
activity, negative = inhibition [3]: 11%
Potency [4]: > 46 µM
Potency [5]: > 9.22 µM
Potency [6]: inactive
Potency [7]: inactive
